These results are taken from ChEMBL document CHEMBL4513216, “Probing the Open Global Health Chemical Diversity Library for Multistage-Active Starting Points for Next-Generation Antimalarials” (ACS Infect Dis, 2020).

Screen size: about 69,000 compounds; about 8,600 (12%) showed an effect of 50% or more. This excerpt belongs to a sample that is enriched for strong results.

The assay relates to Plasmodium berghei. Kind of assay: Screen against P. berghei liver stage (PbLuc), transformed with Luciferase, at 10uM. Type of assay: functional, HepG2. As to conditions: tested at 10 uM.
For the compound `Cc1nc(C)n(CC2CCCN2Cc2nc3ccccc3s2)n1` (configuration not stated), the INHIBITION is reported as 33.8%. Next, `COc1ccc(COCC(O)CNC(=O)c2cccc(OC)c2)cc1` (configuration not stated): 23.5%; `Cc1nn(C)c(N(C)C)c1CNCc1cccc(Cn2ccnc2)c1`: -31.5%. Under `Cc1cc(=O)n(CCNC(=O)c2ccccc2Cl)cn1` stands -62.1%; under `CNC(=O)[C@@H]1CCO[C@@H]2CCN(CCc3ccccc3)C[C@H]21`, 8.52%; under `COc1ccccc1C(=O)Nc1c(F)c(C(=O)NC2CCCC2)nn1C`, 4.48%. Next, `CCCc1noc(C2CC(=O)N(CCN(C)C)C2)n1` (configuration not stated): 20.9%; `CCCSCC(=O)N1C[C@@H]2CC[C@H]1CN(c1ncccn1)C2`: -4.37%; `CCC(NC(=O)C1CCN(S(C)(=O)=O)CC1)c1ccc(C)cc1C` (configuration not stated): 88%.

Turning to `Cc1noc(C)c1-c1nc(N(C)CCN(C)C)ncc1-c1cnccn1`, the INHIBITION amounted to 2.71%.

Regarding `Cc1cccc(CN2CCC3(CC2)CC(c2cccnc2)C(=O)N3C)n1` (configuration not stated), the INHIBITION was 20.6%. In the case of `COC(=O)C(C)(C)NC(=O)C1CC(=O)N(C2CC2)C1` (configuration not stated), the INHIBITION is 84.1%. For `Cc1c(-c2ccccc2)nc2c(c(C)c(C)n2CCN(C)C)c1N`, the INHIBITION amounted to -19.4%. Next, `Cc1cc(F)cc(CN2CCCn3nc(CNS(C)(=O)=O)cc3C2)c1`: 24.9%; `CCc1ncc2c(n1)CN(Cc1ncc(C(C)(C)C)o1)CC2`: 20%; `CCOc1ccc(NC(=O)N(CCN(C)C)C(C)c2ccncc2)cc1` (configuration not stated): 14.3%. Under `Cc1nc(-c2ccccc2)n(CC(=O)NC(C)(C)C)n1` stands 16.8%; under `CCCNC(=O)N1CCC(c2nnc(Cn3cccn3)n2C2CC2)CC1`, -50.7%. Under `CC(C)CN1CCC2(COCc3cnc(-c4ccccc4)nc32)C1` (configuration not stated) stands 69.3%; under `Cn1ccnc1C(=O)N1CCCC(Cn2cc(CO)nn2)C1` (configuration not stated), 47.6%; under `CN(C)C(=O)COCc1cncc2c1CCN(Cc1cnn(C)c1)C2`, 23.5%. Regarding `Cc1nc[nH]c1-c1nccn1CCN1CCCC1=O`, the INHIBITION came out at -4.95%.

With `C1CCC(NCCN2CCOCC2)C1`, the INHIBITION was 5.41%.

Take `COc1ccc(C2(C(=O)NC3CCc4nccn4C3)CCCC2)cc1` (configuration not stated): the INHIBITION is 24.3%. Under `Cc1ccc(CN2CCO[C@@H]3[C@@H](OCc4cccnc4)CC[C@@H]32)o1` stands 26.5%. As for `CCC(NC(=O)C1CCN(S(C)(=O)=O)CC1)c1ccc(OC)c(C)c1` (configuration not stated), the INHIBITION was 23.5%. Under `CC(C)(C)c1n[nH]c(C2CN(CCc3cccs3)CCO2)n1` (configuration not stated) stands 37.3%; under `CC(C)N1CCCC(Cc2cncc(Br)c2)CC1` (configuration not stated), 51.5%; under `CC(C)(NS(C)(=O)=O)c1nc(-c2ccc(F)cc2Cl)no1`, -9.76%. On to `O=C(C1CCCN(Cc2cccc(F)c2)C1)N1CCc2sccc2C1` (configuration not stated), for which the INHIBITION is reported as 14.1%. Next, `O=C(C[C@@H]1COC[C@H]2CN(C(=O)c3ccccn3)C[C@@H]12)N1CCCC1`: 6.72%. Next, `CSCc1noc(CNC(=O)C2CCN(C(=O)C3CCCC3)CC2)n1`: -26%. On to `COc1ccc([C@@H]2CN(Cc3ccncc3)C[C@H]2N(C)C)cc1`, for which the INHIBITION was found to be 33%. On to `c1cc(-c2nnn3c2COC(CNCc2nccs2)C3)ccn1` (configuration not stated), for which the INHIBITION is on record as 32.4%. Under `CCOc1ccc(C(=O)Nc2ccn(CC)n2)cc1` stands -125%. Under `CCc1nnsc1C(=O)N1CCCC(COc2ccc(F)cc2)C1` (configuration not stated) stands 26.4%; under `CC(C)CS(=O)(=O)N1C[C@@H]2C[C@H](C(=O)NCc3ccccc3)[C@H](C1)O2`, 9.48%. Turning to `Cn1ccnc1CN1CCC2(CC1)CN(Cc1ccccc1)C(=O)CO2`, the INHIBITION is 33%. Take `CN(CC(=O)Nc1nc2c(s1)CCC2)C(=O)c1cccs1`: the INHIBITION is recorded as -8.51%. Next, `COCC1(C(=O)N[C@H]2CN(c3noc(C)n3)C[C@@H]2C2CC2)CCC1`: 2.79%.

As to `Nc1cc(N2CCCC(COc3ccc(F)cc3)C2)ncn1` (configuration not stated), the INHIBITION turned out to be 23.7%. For `CC(C)=CCCC1(C)CCC(=O)N(CCc2nc(N)cc(O)n2)C1` (configuration not stated), the INHIBITION came out at 21.5%.

`CCOc1ccc(C(=O)N2CCCS2(=O)=O)cc1OC`: the INHIBITION is listed as 11.2%.

In the case of `Cc1cc(-c2cnc(N(C)C)nc2C2CCCCN2C(=O)C2CC2)on1` (configuration not stated), the INHIBITION is on record as -11.59%. As to `CC(C)c1ccc(CN2C(=O)C3(CCNCC3)Nc3ccccc32)cc1`, the INHIBITION worked out at 80.9%. Under `Cn1cc(C2CCCN2C(=O)CCCc2ccccn2)cn1` (configuration not stated) stands 62.6%.

For `CN1CCN(CCCN(C)S(=O)(=O)CC2CCCCC2)CC1`, the INHIBITION is given as 54.4%.

As to `Cc1nn(C)cc1C(=O)N1C[C@@H]2CC[C@H]1CN(S(=O)(=O)N(C)C)C2`, the INHIBITION turned out to be -109%.

Take `Cc1nnn2c1COC(CNCc1nccs1)C2` (configuration not stated): the INHIBITION stood at -3.24%. Under `CCCN(CCC)C(=O)CN(C)Cc1cnc(C)s1` stands 23.2%; under `CCc1ncc2c(n1)CN(c1cc(N3CCN(C)CC3)nc(N)n1)C2`, 19.7%; under `COc1ccccc1C1CNC(=O)c2nc(-c3nccn3C)[nH]c2C1` (configuration not stated), 55.7%.

For `Cc1noc(C)c1S(=O)(=O)NCC(C)(O)c1ccc2c(c1)OCO2` (configuration not stated), the INHIBITION came out at 31.3%. Turning to `COc1cc(COCC2CCN(Cc3ccccn3)CC2)cc(OC)c1`, the INHIBITION is recorded as 6.54%. Next, `Nc1cc2c(nn1)CCN(C(=O)CCCC1CCCCC1)C2`: 70.8%. Under `O=C(NCc1nnc2n1CCCC2)c1ccc(C2CCCO2)s1` (configuration not stated) stands 59.1%; under `Cc1ccc(F)c(C(=O)N2CCC(Nc3ccc(C)nn3)CC2)c1`, -15.5%; under `CC(CNC(=O)c1cn(-c2ccccc2)nn1)Cn1cccn1` (configuration not stated), 20.2%.

As to `O=C(CCCN1C(=O)CCC1=O)NCC1(c2ccccc2)CCC1`, the INHIBITION is -9.37%.

Take `CN(Cc1ccsc1)C(=O)Nc1ccc(=O)n(C)c1`: the INHIBITION came to 47.4%. Under `O=C1OCCN1CC(=O)N1C[C@@H]2CC[C@H]1CN(C(=O)c1ccccn1)C2` stands 44.8%; under `N#Cc1ccnc(SCC2CN=C(N3CCOCC3)S2)c1` (configuration not stated), 52.6%; under `O=C(NCCc1coc(-c2ccc(F)cc2)n1)NC1CCC(O)CC1` (configuration not stated), 54.6%. Under `CN(Cc1cn(-c2ccccc2)nn1)C1CCCN(c2cccnn2)C1` (configuration not stated) stands -9.76%.

For the compound `CC1(C(N)=O)CCCN(c2cnccn2)C1` (configuration not stated), the INHIBITION stood at 53.2%.

In the case of `O=C(Nc1ccccn1)c1csc(NC2CCCC2)n1`, the INHIBITION is -32.8%. Next, `COc1ccc2nc(C3CC3)cc(C(=O)NCc3ncnn3C)c2c1`: 10.7%; `O=C(NCCc1nnc[nH]1)Nc1cccc(SC(F)F)c1`: 51.7%. Next, `Cc1nc(C2CCCN(C(=O)COCCc3ccccc3)C2)no1` (configuration not stated): 11.2%. Consider `Cc1ccc(S(=O)(=O)NCCCN2CCC(O)CC2)c(F)c1`, for which the INHIBITION came out at 41.4%.

`Cn1ncnc1NCc1ccc(Br)cc1`: the INHIBITION is 20.9%. Next, `Cc1nn(C)c2cn(C(C)C(=O)NCc3cccnc3)nc12` (configuration not stated): -2.37%. Regarding `c1ccc(Cc2noc(CN3CCCC3Cn3cccn3)n2)cc1` (configuration not stated), the INHIBITION was 1.78%.

Regarding `CN(CCCOc1ccccc1Cl)C(=O)CN1CCNC1=O`, the INHIBITION is recorded as 17%. Under `OC[C@H]1CCCN1c1nccc(-c2c[nH]nc2C2CCCCC2)n1` stands 54.5%; under `CC(C)COCC1CN(Cc2ccoc2)Cc2ncn(C)c21` (configuration not stated), 9.51%. Under `CCOC[C@@H]1CC[C@H]2[C@H](CCN2S(=O)(=O)c2ccc(F)cc2)O1` stands -17.1%; under `CO[C@@H]1CCN(C(=O)Cc2ccc(F)cc2)[C@@H]1Cc1cccnc1`, 55.4%; under `CCN(Cc1ccc2c(c1)OCO2)Cc1nc2c(cnn2C)c(=O)[nH]1`, -6.14%. Next, `CC(Cn1ccnc1)NC(=O)NCCN1CCCCCC1=O` (configuration not stated): 5.29%; `Cc1nc2c(c(NCC(O)C(F)(F)F)n1)CCNCC2` (configuration not stated): 93.2%; `Cc1nc(CN2CCC(C(=O)O)(n3ccc(C(C)C)n3)CC2)co1`: -35.2%.

Regarding `Cc1cccc(CN2C[C@@H]3CN(C(=O)[C@H]4CCCO4)C[C@@H]3C2=O)c1`, the INHIBITION was 58.2%.

As for `Fc1ccc(-c2cnc(C3CCCN3)cn2)cc1` (configuration not stated), the INHIBITION was determined as 27%. Under `Cc1nccn1CCCNc1nccnc1C#N` stands 12.9%; under `COc1ccc(CCC(=O)N(C)Cc2c(C)nn(C)c2C)cc1`, 40.9%; under `CCOCCOC(C)C(=O)NCc1cn2cc(Br)ccc2n1` (configuration not stated), -27.6%.

Regarding `CNCCNc1nccc(-c2cn(C)nc2C)n1`, the INHIBITION is on record as 19.4%. Consider `Cc1cccc(N2CCC(NCc3cnc(C4CCC4)s3)CC2)n1`, for which the INHIBITION is reported as 36.5%. For `Cc1nc(CN2C(=O)C[C@@H]3[C@@H]2CCN3Cc2cnn(C)c2)cs1`, the INHIBITION worked out at -8.51%.

With `CCSCc1cccc(NC(=O)N(C)Cc2ncnn2C)c1`, the INHIBITION came to 59.7%. `CCNc1nc(N(C)C)nc(-n2cnc(SC)n2)n1`: the INHIBITION came out at 46.1%. Next, `CN(Cc1ccco1)C(=O)NC1CCCN(c2ncccn2)C1` (configuration not stated): 4.865%; `CC1=N[C@@]2(CC[C@@H]3CN(Cc4cccc(Cl)c4)C[C@@H]32)C(=O)N1CC1CC1`: 14.9%.

In the case of `CCC(C(=O)NCc1csc(-c2ncccn2)n1)n1cccn1` (configuration not stated), the INHIBITION is reported as 60.4%.

Regarding `O=C(NCc1ccco1)[C@@H]1COC[C@H]2CN(c3ncc(F)cn3)C[C@H]21`, the INHIBITION is given as 3.88%. Regarding `CC(C)NC(=O)[C@H](C)NC(=O)N1CCN(c2ccc(Cl)cc2)CC1`, the INHIBITION stood at 38.1%.

`Cc1cc(C)n(Cc2cc(C(=O)N3CCCCC3c3nccs3)n[nH]2)n1` (configuration not stated): the INHIBITION came out at 7.83%. Regarding `CN1CCN(C(=O)c2csnn2)c2ccccc21`, the INHIBITION stood at 23.2%. With `CCC(C)(C)n1nnnc1C(c1cccs1)N1CCc2ccccc2C1` (configuration not stated), the INHIBITION is given as 51.4%. Next, `Cc1ccc(Br)cc1S(=O)(=O)NCCc1nnc[nH]1`: 23.5%; `CC(OCCCNC(=O)c1cccnc1O)c1ccccc1` (configuration not stated): -21.2%. Under `CN1CCN(C2CCN(CCCOc3ccc(F)cc3)CC2)C1=O` stands 47%. As to `Cc1n[nH]c(C)c1CCN(C)C(=O)C(c1cccnc1)N1CCOCC1` (configuration not stated), the INHIBITION is -12.5%. Under `COc1c(C)cnc(CN2CCCCC2CCN2CCOCC2)c1C` (configuration not stated) stands 56.1%; under `O=C(NC1CC1)c1cccc(S(=O)(=O)NCCc2nc(C3CC3)no2)c1`, -86.5%. Next, `Cc1ccc(-c2n[nH]cc2CNCC2CCN(CC(F)(F)F)C2)o1` (configuration not stated): 27.5%.

For `COCC(=O)N1CCC2(CCN(Cc3ccc(C)cc3)CC2)CC1`, the INHIBITION worked out at 10.5%. Regarding `CCc1cc(C(=O)N2CCCC(Cc3ccc(NC)nn3)C2)on1` (configuration not stated), the INHIBITION came to 60.4%. Under `Cc1nc(C)c(CC(=O)NCc2ccccc2F)s1` stands 31.3%; under `COCC1CN(Cc2ccc(C)o2)Cc2cn(C)nc21` (configuration not stated), 29.7%. As to `COc1cnc(N2CC(N3CCOCC3)C2)nc1-c1ccnn1C`, the INHIBITION was 41%.

In the case of `COC[C@@]12CCO[C@@H]1CCN(C(=O)COc1ccccc1OC)C2`, the INHIBITION is reported as -19.9%.

In the case of `CCc1noc(CN(CC)Cc2cc3ccc(C)cc3[nH]c2=O)n1`, the INHIBITION was found to be 9.56%.

As for `O=C(COCc1ccccc1)N1CCCC(OCc2cccnc2)C1` (configuration not stated), the INHIBITION is 0.348%. Under `Cc1nccc(NCc2cncc3c2CCN(CC2CCOC2)C3)n1` (configuration not stated) stands 91.9%; under `COc1cc2c(cc1OC)C(=O)C(Sc1nncn1C)C2` (configuration not stated), 6.67%.
